Test results from PubChem BioAssay AID1724 (National Center for Advancing Translational Sciences (NCATS), 2009).
Inconclusive results are not listed. Calls of active or inactive are those of the source. Calls come from the whole dose curve; as a rule, active = well fitted inhibition curve with a large enough effect; inconclusive = small, poorly fitted or top-dose-only effect, or effect the other way; inactive = no such curve, though single readings can be large or run the other way.

Experiment: Confirmation Concentration-Response Assay for Inhibitors of the ERK Signaling Pathway using a Homogeneous Screening Assay
Conditions: HEK293 cells, hormone-stimulated phospho-ERK AlphaScreen; series mostly up to 40.9 µM; activity change, negative = inhibition: at the top concentration
Excerpt: qHTS Assay for Inhibitors of the ERK Signaling Pathway using a Homogeneous Screening Assay
NIH Chemical Genomics Center [NCGC]
NIH Molecular Libraries Screening Centers Network [MLSCN]
Assay Submitter (PI): Dr. Wei Zheng, NCGC/NIH
The Ras/extracellular-signal-regulated kinase (ERK) mitogen activated protein (MAP) kinase signaling pathway (ERK1/2 cascade) plays is a key role in transmitting signals from the cell surface to the nucleus (Nishida and Gotoh 1993; Chang and Karin, 2001). The cascade is initiated by the small G-protein Ras, which recruits Raf […], where activation occurs. Alternatively, this pathway can be activated by elevating intracellular cAMP.
Activation of the ERK pathway is essential in increased cell division and cell survival. Sustained and constitutive activation of the ERK pathway, however, has been linked to uncontrolled cell proliferation, increased cell survival, and tumor progression. Thus, the ERK has been as an attractive target for cancer chemotherapy in the past few years (Sebolt-Leopold and Herrera, 2004). Given its physiological and pathological importance, assessment of ERK phosphorylation has been broadly performed in both basic research and drug discovery. Most assays for the measurement of ERK phosphorylation use the antibody-based detection methods, such as western blot and ELISA. These assays require multiple reagent additions with cell wash steps and are not suitable for high-throughput screening.
The current cell-based ERK phosphorylation assay was performed using AlphaScreen platform. […]
HEK293 cells stably expressing type-1 vasopressin receptor (V1b) were maintained in DMEM medium (Invitrogen, Carlsbad, CA) at 37C under a humidified atmosphere containing 5% CO2 and 95% air. […] The ERK phosphorylation in cells was determined using an AlphaScreen assay kit provided by PerkinElmer. […] AC50 values were determined from concentration-response data modeled with the standard Hill equation. […]
(10) Detect the assay plate in an EnVision plate reader (PerkinElmer) using the AlphaScreen detection mode. […]

| Compound | activity change, negative = inhibition | Potency |
| --- | --- | --- |
| O=C1NC(=O)C(=Cc2ccccc2Oc2ccc(F)cc2)C(=O)N1 | 2.48% (inactive) | – |
| N#Cc1c(Cl)c(Cl)c(Cl)c(C#N)c1Cl | – | 2.24 µM (active) |
| CC1=CC(=O)c2c(O)cccc2C1=O | -128% (inactive) | – |
